Experimental data: PubChem BioAssay (NCATS)
Active and inactive are the calls of the source. Unless noted, calls come from the whole dose curve.

Biological target: Glucocorticoid receptor (Homo sapiens) (UniProt P04150)
Assay: GR-GFP Redistribution (AID 450;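 active = compounds whose dose series gives a full or clear partial fitted curve of increased nuclear translocation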)
Conditions: U2OS GR-GFP nuclear translocation, laser cytometry, 2 h; series mostly up to 20.6 µM
Potency is the fitted concentration of half-maximal effect.

Glucocorticoid receptor (Homo sapiens), sequence (P04150 whole entry, looked up): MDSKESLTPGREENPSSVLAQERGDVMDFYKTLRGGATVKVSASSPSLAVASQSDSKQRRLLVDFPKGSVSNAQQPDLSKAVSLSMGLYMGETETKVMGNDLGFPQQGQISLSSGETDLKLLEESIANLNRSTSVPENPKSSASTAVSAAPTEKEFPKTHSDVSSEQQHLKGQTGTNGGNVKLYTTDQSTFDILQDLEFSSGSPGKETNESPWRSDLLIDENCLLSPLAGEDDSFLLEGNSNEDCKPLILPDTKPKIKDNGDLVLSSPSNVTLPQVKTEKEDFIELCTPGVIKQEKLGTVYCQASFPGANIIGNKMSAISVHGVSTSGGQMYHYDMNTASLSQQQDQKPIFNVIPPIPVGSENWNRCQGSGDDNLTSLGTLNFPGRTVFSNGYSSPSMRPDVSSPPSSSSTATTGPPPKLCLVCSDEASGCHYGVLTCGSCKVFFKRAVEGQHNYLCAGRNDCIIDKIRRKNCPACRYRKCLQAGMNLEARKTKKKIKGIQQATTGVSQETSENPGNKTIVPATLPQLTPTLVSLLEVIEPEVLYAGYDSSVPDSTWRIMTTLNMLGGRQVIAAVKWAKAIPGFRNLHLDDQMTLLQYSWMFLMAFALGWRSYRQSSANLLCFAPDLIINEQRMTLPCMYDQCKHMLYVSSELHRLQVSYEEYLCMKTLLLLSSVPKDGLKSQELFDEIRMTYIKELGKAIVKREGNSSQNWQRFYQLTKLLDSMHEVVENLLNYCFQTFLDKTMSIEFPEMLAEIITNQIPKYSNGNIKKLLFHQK

Potency, inactive:
CCN(CC)C(=O)c1sc2nc(-c3cccs3)cc(-c3cccs3)c2c1N > 20.6 µM
C[C@@H]1C(=O)O[C@H]2[C@@H](O)[C@@]34[C@H]5C[C@H](C(C)(C)C)[C@@]36[C@H](OC(=O)[C@@H]6O)O[C@@]4(C(=O)O5)[C@@]12O > 46 µM
C=C(CO)[C@H]1Cc2c(ccc3c2O[C@H]2COc4cc(OC)c(OC)cc4[C@@H]2C3=O)O1 > 46 µM
COc1ccc(-c2coc3ccc(O[C@@H]4O[C@@H](COC(C)=O)[C@@H](OC(C)=O)[C@@H](OC(C)=O)[C@H]4OC(C)=O)c(OC(C)=O)c3c2=O)cc1 > 46 µM
CC1(C)Cc2c(C#N)c(NCc3ccco3)nc(-c3ccco3)c2CO1 > 20.6 µM
CN[C@@H]1[C@H](O)[C@H](NC)[C@@H]2O[C@]3(O)C(=O)C[C@@H](C)O[C@H]3O[C@@H]2[C@H]1O > 46 µM
O=C1C[C@H](c2ccccc2)Oc2cc(O)cc(O)c21 > 46 µM

Biological target: Glucocorticoid receptor (Homo sapiens) (UniProt P04150)
Assay: GR-EFC Redistribution (AID 451)
Conditions: CHO-K1 GR-EFC translocation, beta-gal luminescence, 2 h
How it was run: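 Translocation of GR-ED fusion to nuclear EA restores b-gal, read by luminescence after 1 h room-temperature detection. Engineered CHO-K1 biosensor cells, 1,000/well, exposed 2 h at 37 C to titrations up to 46 uM final.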

Potency, inactive:
C=C/C(=C\C)C[C@@H](CC(=O)N[C@@H](CCC(=O)O)CC(=O)O)NC(=O)[C@@H]1CNCC[C@H]1NC(=O)C[C@@H](NC(=O)C[C@H](Cc1ccccc1)NC(=O)[C@@H]1CCCC[C@H]1N)C(C)C > 46 µM
NCCC[C@@H](CC(=O)N[C@@H]1CCCC[C@H]1C(=O)N[C@H](CC(=O)N[C@@H](CCC(=O)O)CC(=O)O)Cc1c[nH]c2ccccc12)NC(=O)C[C@H](Cc1ccccc1)NC(=O)[C@@H]1CCCC[C@H]1N > 46 µM
NCCC[C@@H](CC(=O)N[C@@H]1CCNC[C@H]1C(=O)N[C@H](CC(=O)N[C@@H](CCC(=O)O)CC(=O)O)Cc1c[nH]c2ccccc12)NC(=O)C[C@H](Cc1ccccc1)NC(=O)[C@@H]1CCCC[C@H]1N > 46 µM
CC(C)C[C@@H](CC(=O)N[C@H](CC(=O)N[C@@H]1CCCC[C@H]1C(=O)N[C@H](CC(=O)N[C@@H](CCC(=O)O)CC(=O)O)Cc1ccccc1)C(C)C)NC(=O)[C@@H]1CCCC[C@H]1N > 46 µM
CC(C)C[C@@H](CC(=O)N[C@@H](CCC(=O)O)CC(=O)O)NC(=O)[C@@H]1CNCC[C@H]1NC(=O)C[C@H](CCCN)NC(=O)C[C@H](Cc1c[nH]c2ccccc12)NC(=O)[C@@H]1CNCC[C@H]1N > 46 µM
COc1ccc(-c2coc3ccc(O[C@@H]4O[C@@H](COC(C)=O)[C@@H](OC(C)=O)[C@@H](OC(C)=O)[C@H]4OC(C)=O)c(OC(C)=O)c3c2=O)cc1 > 46 µM
CC(C)[C@@H](CC(=O)N[C@@H]1CCCC[C@H]1C(=O)N[C@H](CC(=O)N[C@@H](CCC(=O)O)CC(=O)O)Cc1ccccc1)NC(=O)C[C@H](Cc1ccccc1)NC(=O)[C@@H]1CNCC[C@H]1N > 46 µM
Clc1ccc(CO[C@@H](Cn2ccnc2)c2ccc(Cl)cc2Cl)cc1 > 20.6 µM
NCCC[C@@H](CC(=O)N[C@@H]1CCCC[C@H]1C(=O)N[C@H](CC(=O)N[C@@H](CCC(=O)O)CC(=O)O)Cc1ccccc1)NC(=O)C[C@H](Cc1c[nH]c2ccccc12)NC(=O)[C@@H]1CCCC[C@H]1N > 46 µM
CC(C)C[C@@H](CC(=O)N[C@H](CC(=O)N[C@@H]1CCCC[C@H]1C(=O)N[C@H](CC(=O)N[C@@H](CCC(=O)O)CC(=O)O)Cc1ccccc1)C(C)C)NC(=O)[C@@H]1CNCC[C@H]1N > 46 µM
CC(C)[C@@H](CC(=O)N[C@@H]1CCCC[C@H]1C(=O)N[C@H](CC(=O)N[C@@H](CCC(=O)O)CC(=O)O)Cc1ccccc1)NC(=O)C[C@H](Cc1ccccc1)NC(=O)[C@@H]1CCCC[C@H]1N > 46 µM
CC(C)C[C@@H](CC(=O)N[C@H](CC(=O)N[C@@H]1CCNC[C@H]1C(=O)N[C@H](CC(=O)N[C@@H](CCC(=O)O)CC(=O)O)Cc1c[nH]c2ccccc12)C(C)C)NC(=O)[C@@H]1CCCC[C@H]1N > 46 µM
NCCC[C@@H](CC(=O)N[C@@H]1CCNC[C@H]1C(=O)N[C@H](CC(=O)N[C@@H](CCC(=O)O)CC(=O)O)Cc1ccccc1)NC(=O)C[C@H](Cc1c[nH]c2ccccc12)NC(=O)[C@@H]1CCCC[C@H]1N > 46 µM
